# Assay results as given in paper PMC5540273 (PLoS ONE, 2017).
# How the values were obtained:
# Conditions in all cases: concentration: 1 μM, replicates: in singlicate; n = 1
# MERTK = system: MERTK
# MET = system: MET
# MINK = system: T1, MINK
# T1 construct: gene MINK1
# MKK7 = system: MKK7
# MKNK1 = system: MKNK1
# MKNK2 = system: MKNK2
# MLCK = system: T2, MLCK
# T2 construct: gene MYLK3
# MLK1 = system: T3, MLK1
# T3 construct: gene MAP3K9
# MLK2 = system: MLK2
# MLK3 = system: MLK3
# MRCKA = system: MRCKA
# MRCKB = system: T4, MRCKB
# T4 construct: gene CDC42BPB
# MST1R = system: MST1R
# MST1 = system: T5, MST1
# T5 construct: gene STK4
# MST2 = system: T6, MST2
# T6 construct: gene STK3
# MST3 = system: T7, MST3
# T7 construct: gene STK24
# MST4 = system: MST4
# MTOR = system: MTOR
# MUSK = system: MUSK
# MYLK2 = system: MYLK2
# 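Note: KINOMEscan kinase panel screen.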
smiles,measurement,setting,value
CSc1ccc(NC2=C(c3ccccc3Cl)C(=O)NC2=O)cc1 [SB-342411],%Inh,MERTK,0%
same,%Inh,MET,0%
same,%Inh,MINK,2%
same,%Inh,MKK7,39%
same,%Inh,MKNK1,100%
same,%Inh,MKNK2,0%
same,%Inh,MLCK,0%
same,%Inh,MLK1,9%
same,%Inh,MLK2,0%
same,%Inh,MLK3,4%
same,%Inh,MRCKA,0%
same,%Inh,MRCKB,0%
same,%Inh,MST1R,27%
same,%Inh,MST1,6%
same,%Inh,MST2,0%
same,%Inh,MST3,0%
same,%Inh,MST4,8%
same,%Inh,MTOR,13%
same,%Inh,MUSK,0%
same,%Inh,MYLK2,8%
N#Cc1ccc(Oc2ccc(Nc3ncnc4cc[nH]c34)cc2Cl)cc1,%Inh,MERTK,0%
same,%Inh,MET,11%
same,%Inh,MINK,31%
same,%Inh,MKK7,0%
same,%Inh,MKNK1,0%
same,%Inh,MKNK2,20%
same,%Inh,MLCK,8%
same,%Inh,MLK1,0%
same,%Inh,MLK2,0%
same,%Inh,MLK3,0%
same,%Inh,MRCKA,12%
same,%Inh,MRCKB,32%
same,%Inh,MST1R,11%
same,%Inh,MST1,10%
same,%Inh,MST2,19%
same,%Inh,MST3,24%
same,%Inh,MST4,0%
same,%Inh,MTOR,13%
same,%Inh,MUSK,6%
same,%Inh,MYLK2,16%
O=C(NCCCN1CCCC1=O)c1cnc(NCc2cc(Cl)ccc2Cl)nc1NC1CCNCC1,%Inh,MERTK,63%
same,%Inh,MET,0%
same,%Inh,MINK,0%
same,%Inh,MKK7,0%
same,%Inh,MKNK1,0%
same,%Inh,MKNK2,0%
same,%Inh,MLCK,11%
same,%Inh,MLK1,0%
same,%Inh,MLK2,0%
same,%Inh,MLK3,0%
same,%Inh,MRCKA,0%
same,%Inh,MRCKB,0%
same,%Inh,MST1R,72%
same,%Inh,MST1,8%
same,%Inh,MST2,0%
same,%Inh,MST3,32%
same,%Inh,MST4,44%
same,%Inh,MTOR,36%
same,%Inh,MUSK,7%
same,%Inh,MYLK2,1%
COc1cc2ncnc(Nc3ccc(OCc4ccccc4Br)c(Cl)c3)c2cc1OC.Cl [GI261590],%Inh,MERTK,7%
same,%Inh,MET,0%
same,%Inh,MINK,0%
same,%Inh,MKK7,0%
same,%Inh,MKNK1,0%
same,%Inh,MKNK2,11%
same,%Inh,MLCK,0%
same,%Inh,MLK1,0%
same,%Inh,MLK2,11%
same,%Inh,MLK3,9%
same,%Inh,MRCKA,23%
same,%Inh,MRCKB,0%
same,%Inh,MST1R,48%
same,%Inh,MST1,10%
same,%Inh,MST2,0%
same,%Inh,MST3,0%
same,%Inh,MST4,0%
same,%Inh,MTOR,24%
same,%Inh,MUSK,12%
same,%Inh,MYLK2,0%
Clc1ccc(-c2cc(-c3c[nH]nc3-c3ccccn3)ccn2)cc1 [GW681251],%Inh,MERTK,27%
same,%Inh,MET,0%
same,%Inh,MINK,78%
same,%Inh,MKK7,30%
same,%Inh,MKNK1,0%
same,%Inh,MKNK2,3%
same,%Inh,MLCK,0%
same,%Inh,MLK1,0%
same,%Inh,MLK2,0%
same,%Inh,MLK3,0%
same,%Inh,MRCKA,0%
same,%Inh,MRCKB,1%
same,%Inh,MST1R,0%
same,%Inh,MST1,0%
same,%Inh,MST2,0%
same,%Inh,MST3,0%
same,%Inh,MST4,0%
same,%Inh,MTOR,20%
same,%Inh,MUSK,12%
same,%Inh,MYLK2,0%
CCC(CC)(CC)n1cnc2c(N)ncnc21 [SKF-97620],%Inh,MERTK,40%
same,%Inh,MET,0%
same,%Inh,MINK,15%
same,%Inh,MKK7,0%
same,%Inh,MKNK1,0%
same,%Inh,MKNK2,10%
same,%Inh,MLCK,0%
same,%Inh,MLK1,0%
same,%Inh,MLK2,3%
same,%Inh,MLK3,1%
same,%Inh,MRCKA,0%
same,%Inh,MRCKB,13%
same,%Inh,MST1R,0%
same,%Inh,MST1,6%
same,%Inh,MST2,7%
same,%Inh,MST3,10%
same,%Inh,MST4,30%
same,%Inh,MTOR,14%
same,%Inh,MUSK,11%
same,%Inh,MYLK2,19%
COC(=O)c1c(-c2ccccc2)c2cc(Cl)ccc2c(=O)n1Cc1ccc(S(C)(=O)=O)cc1,%Inh,MERTK,8%
same,%Inh,MET,0%
same,%Inh,MINK,0%
same,%Inh,MKK7,0%
same,%Inh,MKNK1,0%
same,%Inh,MKNK2,0%
same,%Inh,MLCK,0%
same,%Inh,MLK1,0%
same,%Inh,MLK2,0%
same,%Inh,MLK3,4%
same,%Inh,MRCKA,0%
same,%Inh,MRCKB,0%
same,%Inh,MST1R,24%
same,%Inh,MST1,1%
same,%Inh,MST2,18%
same,%Inh,MST3,7%
same,%Inh,MST4,0%
same,%Inh,MTOR,0%
same,%Inh,MUSK,0%
same,%Inh,MYLK2,0%
NC(=O)c1sc(-n2cnc3ccccc32)cc1OCc1ccccc1F [GSK1024306],%Inh,MERTK,32%
same,%Inh,MET,20%
same,%Inh,MINK,1%
same,%Inh,MKK7,0%
same,%Inh,MKNK1,10%
same,%Inh,MKNK2,0%
same,%Inh,MLCK,0%
same,%Inh,MLK1,9%
same,%Inh,MLK2,0%
same,%Inh,MLK3,7%
same,%Inh,MRCKA,17%
same,%Inh,MRCKB,0%
same,%Inh,MST1R,9%
same,%Inh,MST1,0%
same,%Inh,MST2,0%
same,%Inh,MST3,0%
same,%Inh,MST4,0%
same,%Inh,MTOR,19%
same,%Inh,MUSK,0%
same,%Inh,MYLK2,7%
O=C(c1ccc(-c2cc(-c3c[nH]nc3-c3ccccn3)ccn2)cc1)N1CCCC1 [GW792479],%Inh,MERTK,0%
same,%Inh,MET,23%
same,%Inh,MINK,30%
same,%Inh,MKK7,0%
same,%Inh,MKNK1,0%
same,%Inh,MKNK2,0%
same,%Inh,MLCK,0%
same,%Inh,MLK1,14%
same,%Inh,MLK2,14%
same,%Inh,MLK3,3%
same,%Inh,MRCKA,24%
same,%Inh,MRCKB,0%
same,%Inh,MST1R,0%
same,%Inh,MST1,0%
same,%Inh,MST2,0%
same,%Inh,MST3,11%
same,%Inh,MST4,0%
same,%Inh,MTOR,14%
same,%Inh,MUSK,9%
same,%Inh,MYLK2,0%
COc1cc2c(Nc3cccc(NC(=O)c4ccccc4)c3)ncnc2cc1OCCCN1CCOCC1 [GSK223810],%Inh,MERTK,20%
same,%Inh,MET,1%
same,%Inh,MINK,0%
same,%Inh,MKK7,0%
same,%Inh,MKNK1,23%
same,%Inh,MKNK2,9%
same,%Inh,MLCK,0%
same,%Inh,MLK1,0%
same,%Inh,MLK2,23%
same,%Inh,MLK3,13%
same,%Inh,MRCKA,15%
same,%Inh,MRCKB,4%
same,%Inh,MST1R,0%
same,%Inh,MST1,4%
same,%Inh,MST2,0%
same,%Inh,MST3,10%
same,%Inh,MST4,0%
same,%Inh,MTOR,6%
same,%Inh,MUSK,1%
same,%Inh,MYLK2,0%
Cn1cc(-c2ccc3c(c2)CCN3C(=O)Cc2cccc(C(F)(F)F)c2)c2c(N)ncnc21 [GSK2606414],%Inh,MERTK,43%
same,%Inh,MET,0%
same,%Inh,MINK,0%
same,%Inh,MKK7,0%
same,%Inh,MKNK1,0%
same,%Inh,MKNK2,1%
same,%Inh,MLCK,12%
same,%Inh,MLK1,0%
same,%Inh,MLK2,27%
same,%Inh,MLK3,8%
same,%Inh,MRCKA,0%
same,%Inh,MRCKB,0%
same,%Inh,MST1R,6%
same,%Inh,MST1,14%
same,%Inh,MST2,0%
same,%Inh,MST3,0%
same,%Inh,MST4,0%
same,%Inh,MTOR,0%
same,%Inh,MUSK,6%
same,%Inh,MYLK2,24%
C[C@@H]1CCN(C(=O)CO)C[C@@H]1N(C)c1ncnc2[nH]ccc12,%Inh,MERTK,0%
same,%Inh,MET,0%
same,%Inh,MINK,0%
same,%Inh,MKK7,0%
same,%Inh,MKNK1,0%
same,%Inh,MKNK2,0%
same,%Inh,MLCK,14%
same,%Inh,MLK1,0%
same,%Inh,MLK2,35%
same,%Inh,MLK3,8%
same,%Inh,MRCKA,0%
same,%Inh,MRCKB,100%
same,%Inh,MST1R,21%
same,%Inh,MST1,12%
same,%Inh,MST2,0%
same,%Inh,MST3,11%
same,%Inh,MST4,0%
same,%Inh,MTOR,55%
same,%Inh,MUSK,0%
same,%Inh,MYLK2,2%
Cl.Cn1ccc(-c2cccc(Nc3ccnc4cc(-c5nccs5)ccc34)c2)n1 [GW525701],%Inh,MERTK,23%
same,%Inh,MET,0%
same,%Inh,MINK,54%
same,%Inh,MKK7,0%
same,%Inh,MKNK1,7%
same,%Inh,MKNK2,1%
same,%Inh,MLCK,14%
same,%Inh,MLK1,0%
same,%Inh,MLK2,0%
same,%Inh,MLK3,0%
same,%Inh,MRCKA,37%
same,%Inh,MRCKB,0%
same,%Inh,MST1R,29%
same,%Inh,MST1,0%
same,%Inh,MST2,0%
same,%Inh,MST3,0%
same,%Inh,MST4,0%
same,%Inh,MTOR,35%
same,%Inh,MUSK,0%
same,%Inh,MYLK2,0%
C[C@H]1CC[C@@H](C(=O)Nc2ccccc2)CN1c1cc(-c2ccc3c(N)n[nH]c3c2)nc(N)n1 [GSK2283293],%Inh,MERTK,11%
same,%Inh,MET,100%
same,%Inh,MINK,17%
same,%Inh,MKK7,0%
same,%Inh,MKNK1,0%
same,%Inh,MKNK2,3%
same,%Inh,MLCK,0%
same,%Inh,MLK1,0%
same,%Inh,MLK2,0%
same,%Inh,MLK3,0%
same,%Inh,MRCKA,65%
same,%Inh,MRCKB,0%
same,%Inh,MST1R,17%
same,%Inh,MST1,0%
same,%Inh,MST2,0%
same,%Inh,MST3,0%
same,%Inh,MST4,0%
same,%Inh,MTOR,8%
same,%Inh,MUSK,13%
same,%Inh,MYLK2,1%
Fc1cccc(COc2ccc(Nc3ncnc4cc[nH]c34)cc2Cl)c1,%Inh,MERTK,0%
same,%Inh,MET,8%
same,%Inh,MINK,34%
same,%Inh,MKK7,0%
same,%Inh,MKNK1,19%
same,%Inh,MKNK2,10%
same,%Inh,MLCK,0%
same,%Inh,MLK1,9%
same,%Inh,MLK2,0%
same,%Inh,MLK3,32%
same,%Inh,MRCKA,10%
same,%Inh,MRCKB,0%
same,%Inh,MST1R,30%
same,%Inh,MST1,16%
same,%Inh,MST2,19%
same,%Inh,MST3,23%
same,%Inh,MST4,0%
same,%Inh,MTOR,0%
same,%Inh,MUSK,10%
same,%Inh,MYLK2,0%
